# Measured values reported in PubChem BioAssay (NCATS).
# Results filed as inconclusive are left out. Unmarked numbers belong to inactive results. The source made the active and inactive calls. Calls come from the whole dose curve; tested in HEK293 reporter line.
# Assay: qHTS for Inhibitors of the Functional Ribonucleoprotein Complex (vRNP) of Lassa (LASV) Arenavirus: LASV Primary Screen - GLuc reporter signal (AID 1347082); note: nearly all actives have a fitted effect of over 60% in size
# Conditions: LASV minigenome vRNP, Gaussia luciferase reporter; series mostly up to 57.5 µM; activity change, negative = inhibition: at the top concentration
# % is set by controls: 0 for no effect and ±100 for the full control effect.
SMILES,"activity change, negative = inhibition",Potency
O=C1OC(OC(=O)c2cccnc2Nc2cccc(C(F)(F)F)c2)c2ccccc21 (centres undefined),-6.87%,–
C=CCSCC1Nc2cc(Cl)c(S(N)(=O)=O)cc2S(=O)(=O)N1 (centres undefined),-4.03%,–
C=CCc1ccccc1OCC(O)CNC(C)C (centres undefined),–,inactive
FC(F)(F)C(F)(F)C(F)(F)C(F)(F)C(F)(F)C(F)(F)C(F)(F)C(F)(F)Br,-9.17%,–
Nc1ccc(N=Nc2ccccc2)c(N)n1,-1.08%,–
C[N+]1(CC2COC(c3ccccc3)(C3CCCCC3)O2)CCCCC1 (centres undefined),16%,–
O=C1C(c2[nH]c3ccccc3c2O)=Nc2ccccc21,9.92%,–
Oc1c(Cl)cc(Cl)c2cccnc12,–,inactive
NC(=O)CCCCC1CCSS1 (centres undefined),-4.22%,–
CC(C)(Cc1c[nH]c2ccccc12)NCC(O)COc1ccccc1C#N (centres undefined),1.55%,–
COc1cc2[nH]c(=O)[nH]c(=O)c2cc1OC,-9.24%,–
CC(Oc1c(Cl)cccc1Cl)C1=NCCN1 (centres undefined),1.2%,–
O=C1c2ccccc2C(=O)C1c1ccc(Br)cc1,-8.91%,–
CCCCOc1cc(C(=O)OCCN(CC)CC)ccc1N,-5.93%,–
C=C1C[C@H]2[C@@H]3C=C(C)C4=CC(=O)CC[C@]4(C)[C@H]3CC[C@]2(C)[C@@]1(OC(C)=O)C(C)=O,-6.03%,–
C[C@]12CCC(=O)C=C1CC[C@@H]1[C@@H]2[C@@H](O)C[C@@]2(C)[C@H]1CC[C@]2(O)C(=O)CO,–,inactive
Cc1c(Cl)cccc1Nc1ccccc1C(=O)O,0.953%,–
CCC(=O)O[C@]1(C(=O)SCF)[C@H](C)C[C@H]2[C@@H]3C[C@H](F)C4=CC(=O)C=C[C@]4(C)[C@@]3(F)[C@@H](O)C[C@@]21C,–,inactive
CCN(CC)CCOC(=O)C(c1ccccc1)c1ccccc1,-7.55%,–
CCCCc1cc2ccccc2c(OCCN(C)C)n1,-8.83%,–

SMILES,"activity change, negative = inhibition",Potency
CCCC(=O)OC[C@@H](OC(=O)CCC)[C@@H](OC(=O)CCC)[C@H](Cn1c2nc(=O)[nH]c(=O)c-2nc2cc(C)c(C)cc21)OC(=O)CCC,-17.2%,–
C[N+]1(CC2COC(c3ccccc3)(c3ccccc3)O2)CCCCC1 (centres undefined),-13.4% [at 24.7 µM],–
CCN(CC)C(=O)c1cccc(C)c1,-5.4%,–
NNC(=O)CP(=O)(c1ccccc1)c1ccccc1,-1.46%,–
CN(C)CCCO[C@@H]1[C@H]2OC(C)(C)O[C@H]2O[C@@H]1C(O)CO (some centres undefined),-1.27%,–
CC(C)(Oc1ccc(CCNC(=O)c2ccc(Cl)cc2)cc1)C(=O)O,–,inactive
CC(C)OC(=O)C(C(=O)OC(C)C)=C1SC=CS1,–,inactive
NCCc1cnc[nH]1,–,inactive
O=c1[nH]c2ccccc2c(=O)n1CCCl,-12.4%,–
C[C@]12CCC(=O)C=C1C=C[C@@H]1[C@@H]2CC[C@@]2(C)[C@H]1CC[C@@]21CCC(=O)O1,2.48%,–
C[C@]12CC[C@@H]3c4ccc(O)cc4CC[C@H]3[C@@H]1CCC2=O,–,inactive
CN(C)CCN1C(=O)c2ccccc2N(C)c2ccccc21,-1.72%,–
CN1C[C@H](C(=O)N[C@]2(C)O[C@@]3(O)[C@@H]4CCCN4C(=O)[C@H](Cc4ccccc4)N3C2=O)C[C@@H]2c3cccc4[nH]cc(c34)C[C@H]21,–,inactive
CCC1Nc2cc(Cl)c(S(N)(=O)=O)cc2S(=O)(=O)N1 (centres undefined),-8.21%,–
CC(O)COc1ccccc1 (centres undefined),1.03%,–
CCN(CC)CC(=O)OCC(=O)[C@@]1(O)CC[C@H]2[C@@H]3CCC4=CC(=O)CC[C@]4(C)[C@H]3[C@@H](O)C[C@@]21C,5.54%,–
CC(C)c1cc2c(cc1S(=O)(=O)O)[C@@]1(C)CCC[C@@](C)(C(=O)O)[C@@H]1CC2,17.6%,–
C[C@@H]1CC[C@@]2(OC1)O[C@H]1C[C@H]3[C@@H]4CC[C@H]5C[C@@H](O)CC[C@]5(C)[C@H]4CC(=O)[C@]3(C)[C@H]1[C@@H]2C,-9.4% [at 5.82 µM],–
CC1=CC(=O)c2ccccc2C1=O,–,inactive
